Among all 310,000 compounds or so, about 14,000 (4.5%) showed an effect of 50% or more. Effects have a minus sign here. What follows is part of a selection rich in strong results, with near analogues and random picks from the rest.
What follows are molecules tested against human ether-à-go-go-related gene (hERG) potassium channel (human, UniProt Q12809) (assay: primary screen, population patch clamp on CHO cells stably expressing hERG; higher = less effect of the substance).
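Also: peak tail current of the secondary pulse compared with the same well before compound.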

Chain of human ether-à-go-go-related gene (hERG) potassium channel (Q12809 whole entry, looked up): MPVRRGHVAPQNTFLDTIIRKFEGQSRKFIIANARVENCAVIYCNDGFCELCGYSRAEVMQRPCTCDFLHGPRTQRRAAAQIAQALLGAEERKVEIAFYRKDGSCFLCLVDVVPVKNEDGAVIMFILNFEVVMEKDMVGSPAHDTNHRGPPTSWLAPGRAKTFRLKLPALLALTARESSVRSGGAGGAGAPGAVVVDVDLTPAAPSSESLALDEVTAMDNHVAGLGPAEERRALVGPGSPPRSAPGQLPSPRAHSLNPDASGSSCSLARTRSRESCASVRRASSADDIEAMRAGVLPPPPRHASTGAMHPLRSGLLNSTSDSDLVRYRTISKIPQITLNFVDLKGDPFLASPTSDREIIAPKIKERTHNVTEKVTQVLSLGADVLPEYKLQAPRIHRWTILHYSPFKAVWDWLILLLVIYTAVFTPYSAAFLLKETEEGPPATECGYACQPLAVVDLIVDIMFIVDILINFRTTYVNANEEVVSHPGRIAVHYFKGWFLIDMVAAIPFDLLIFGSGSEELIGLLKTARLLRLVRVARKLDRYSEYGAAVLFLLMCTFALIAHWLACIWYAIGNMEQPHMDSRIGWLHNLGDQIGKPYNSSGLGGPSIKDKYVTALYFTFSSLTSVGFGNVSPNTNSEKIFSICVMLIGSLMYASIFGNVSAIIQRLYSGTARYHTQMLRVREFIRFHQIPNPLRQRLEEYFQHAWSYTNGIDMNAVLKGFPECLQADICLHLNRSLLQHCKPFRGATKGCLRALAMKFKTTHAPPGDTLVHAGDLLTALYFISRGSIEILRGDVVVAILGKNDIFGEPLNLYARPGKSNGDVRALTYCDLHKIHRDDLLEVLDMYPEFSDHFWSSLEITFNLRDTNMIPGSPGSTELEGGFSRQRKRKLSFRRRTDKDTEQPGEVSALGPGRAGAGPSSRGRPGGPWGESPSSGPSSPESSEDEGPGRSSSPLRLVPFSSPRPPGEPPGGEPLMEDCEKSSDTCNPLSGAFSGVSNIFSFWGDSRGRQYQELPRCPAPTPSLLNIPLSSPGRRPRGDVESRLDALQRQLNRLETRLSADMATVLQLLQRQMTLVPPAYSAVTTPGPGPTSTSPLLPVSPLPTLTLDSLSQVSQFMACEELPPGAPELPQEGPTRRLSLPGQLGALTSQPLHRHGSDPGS

| SMILES | hERG current change (%, negative = inhibition) at 10uM [%] |
| --- | --- |
| CCC(CC)C(=O)Nc1ccc([N+](=O)[O-])cn1 | 10.8 |
| Nc1ccccc1C(=O)N/N=C1/C2CN3CCN(C2)CC1(Cc1ccccc1)C3 | -37.8 |
| COc1cc(C(C)=O)ccc1OCC(O)CN1CCN(c2ccccn2)CC1 (stereo not drawn) | -9.62 |
| c1ccc(C2CN3CCC2CC3)cc1 (stereo not drawn) | -5.74 |
| Cc1ccnc(SCC(=O)c2ccc(Br)s2)n1 | 3.59 |
| Cn1c(SCCOc2ccccc2Cl)nnc1-c1cccs1 | -35 |
| Cc1c(NC(=O)CN2CCC(C(N)=O)CC2)cccc1[N+](=O)[O-] | 26.4 |
| COc1ccc(-c2nc3cccc(C)n3c2NCC2CCCO2)cc1O.Cl (stereo not drawn) | -5.6 |
| Cc1ccc2[nH]c(-c3ccccc3)c(CN3CCCC3)c(=O)c2c1 | -12.2 |
| COCCN(CC1CCCN(C2Cc3ccccc3C2)C1)C(=O)c1cccs1 (stereo not drawn) | -68.5 |
| COc1ccc(C(CNC(=O)C(=O)Nc2ccc3c(c2)OCO3)N2CCN(C)CC2)cc1 (stereo not drawn) | -50.9 |
| Br.CCCn1c(=N)n(CC(=O)OCC)c2ccccc21 | -4.66 |
| Cn1c2c(c(=O)n(C)c1=O)C(c1ccc(Br)cc1)Nc1ccccc1O2 (stereo not drawn) | -19.4 |
| COC(=O)[C@@]1(Cc2ccc(F)cc2)[C@H]2c3cc(C(=O)N(C)C)n(Cc4ccc(OC)c(OC)c4)c3C[C@H]2CN1C(=O)c1ccccc1 | -42.6 |
| O=C(Nc1ccc2c(c1)CCC2)Nc1ccccc1F | -61.6 |
| CCn1c(SCC(=O)c2ccc(Cl)s2)nnc1-c1cccs1 | -35.5 |
| CCc1cc(C(=O)N/N=C/c2ccc(OC)cc2)c2ccccc2n1 | -4.27 |
| CC1CCN(C(=O)c2ccc(CS(=O)(=O)Cc3ccccc3)cc2)CC1 | -33.6 |
| Cc1c(Br)c([N+](=O)[O-])nn1CC(=O)NCc1ccccc1 | -2.99 |
| CC[C@@]12C(=O)N(c3ccccc3)C(=O)N1[C@H](c1ccc(Br)cc1)[C@@H]1C(=O)N(C(C)(C)C)C(=O)[C@@H]12 | 4.22 |
| CCOc1ccc(CCNC(=O)c2nnc(Cc3ccc(F)cc3)o2)cc1OCC | -1.78 |
| COc1cc(OC)c2c(C)cc(=O)oc2c1C(CCN1CCOCC1)c1ccc(N(C)C)cc1 (stereo not drawn) | -28.5 |
| Cc1ccc(N2CCN(CC(O)COc3cccc4ccccc34)CC2)cc1 (stereo not drawn) | -25.1 |

| SMILES | hERG current change (%, negative = inhibition) at 10uM [%] |
| --- | --- |
| CC1CCCCC1NC(=O)c1ccc(S(=O)(=O)NCc2ccco2)cc1 (stereo not drawn) | 7.19 |
| COc1cccc(C2=CC(=O)C[C@H](c3ccc(OC)c(OC)c3)C2)c1 | -40 |
| COC(=O)c1ccc(C(=O)NC2CC(C)(C)Cc3c2cnn3-c2ccc(F)cc2)nc1 (stereo not drawn) | -23.4 |
| O=C(c1ccco1)N1CCN(c2ccc([N+](=O)[O-])cn2)CC1 | -57.7 |
| COCCNC(=O)C1CCC(CNS(=O)(=O)c2c(C)cc(C)cc2C)CC1 (stereo not drawn) | 7.72 |
| COc1ccc(SCCN2CC[C@@H](NC(=O)OCc3ccccc3)CCC2=O)cc1 | -54.4 |
| CCOc1ccccc1NC(=O)COC(=O)c1cc[n+]([O-])cc1 | 12.3 |
| CCCOc1cccc(C(=O)Nc2cc(NC(=O)c3ccco3)ccc2OC)c1 | -81.2 |
| COC(=O)[C@@]1(Cc2ccc(F)cc2)[C@H]2c3cc(C(=O)N(C)C)n(Cc4ccccc4)c3C[C@H]2CN1C(=O)c1ccccc1 | -13.3 |
| Cc1ccsc1CN(C)C(=O)c1cc(S(=O)(=O)N2CCOCC2)ccc1N1CCCC1 | -40.5 |
| COc1ccc(NC(=O)CN(C)C(=O)c2ccc(=O)[nH]c2)cc1 | 21.7 |
| CCc1ccc2[nH]c(=O)c(CN(CCCN3CCOCC3)C(=O)Nc3ccc(Cl)cc3)cc2c1 | -65.6 |
| O=C(NCc1ccccc1)C1c2ccccc2Oc2ccccc21 | 7.83 |
| CCOc1ccccc1NC(=O)Cc1cccs1 | 3.18 |
| O=S(=O)(c1ccccc1)N1CCN(Cc2cccc(Cl)c2)CC1 | -18.1 |
| CCOC(=O)C(C)Oc1ccc2c(-c3cccc([N+](=O)[O-])c3)cc(=O)oc2c1 (stereo not drawn) | -62.4 |
| CN(C)CCCN1c2ccccc2Sc2ccc(Cl)cc21.Cl | -42.2 |
| O=C(N/N=C/c1ccc([N+](=O)[O-])cc1)c1cccc2cc[nH]c12 | 12.4 |
| O=C(Nc1ccnn1C1CCN(Cc2cccc(O)c2)CC1)C1CCCC1 | -36.5 |
| COc1ccc(CC2(CCc3ccncc3)C(=O)NC(=O)NC2=O)cc1 | 22.5 |
| CC1CCCN(CCCNC(=O)CN2C(=O)CSc3ccc(S(=O)(=O)N4CCOCC4)cc32)C1 (stereo not drawn) | 19.5 |
| C(#CCN1CCOCC1)COCC#Cc1ccccc1.Cl | -2.16 |
| CC1CCCC(N2CCN(C(=O)c3ccc(F)cc3)CC2)C1 (stereo not drawn) | -44.1 |

| SMILES | hERG current change (%, negative = inhibition) at 10uM [%] |
| --- | --- |
| COc1cccc(NC(=O)C(=O)NCC(c2ccco2)N2CCc3ccccc3C2)c1 (stereo not drawn) | -9.29 |
| CCCCN(C(=O)c1cc(OC)c(OC)c(OC)c1)C1=CC2CCC(C1)N2C.Cl (stereo not drawn) | -20.2 |
| Nc1ncc(Br)cc1S(=O)(=O)NCCC(=O)N1CCN(c2ccccn2)CC1 | -55.4 |
| O=C(c1ccc(COc2ccccc2Cl)o1)N1N=C(C(F)F)CC1(O)C(F)F (stereo not drawn) | 17.1 |
| Cc1cc(NC(=O)C(C)SCC(=O)OCC(=O)N(Cc2ccccc2)C(C)(C)C)no1 (stereo not drawn) | -35.4 |
| O=C(NCCc1ccc(Cl)cc1)C1CCN(S(=O)(=O)c2cccs2)CC1 | -71.2 |
| COc1cccc(Cn2c(=S)[nH]c3ccc(N4CCOCC4)cc3c2=O)c1 | -8.19 |
| CC1(C)CC(=O)C(C=Nc2ccc(Cl)cn2)=C(O)C1 | 11.6 |
| CC(C)(C)CN1CCNC(=O)C1CC(=O)NCCN1CCCc2ccccc21 (stereo not drawn) | 0.68 |
| O=C(Nc1ccccc1C(=O)NCC1CCCO1)c1ccc(Cl)cc1 (stereo not drawn) | -34.8 |
| O=C1N(Cc2cccc(Cl)c2)C[C@@H]2C[C@@H](c3cccn3-c3nccs3)N3CCC[C@@]123 | -68 |
| CCOC(=O)C1CCN(Cc2cc(=O)oc3cc(C)ccc23)CC1 | -47.8 |
| CCOC(=O)CCNC(=O)N1CCCC(C(=O)c2cc(C)c(OC)c(C)c2)C1 (stereo not drawn) | 5.81 |
| CCCCCCc1cc2cc(C(=O)NCc3ccccc3)c(=N)oc2cc1O | 5.76 |
| S=C(NC1CCCCC1)N1CCN(C/C=C/c2ccccc2)CC1 | -21.8 |
| CCCn1c2ccccc2c2cnn(CC(=O)OC)c(=O)c21 | -0.361 |
| O=C(O)C(=O)O.O=C(c1ccccc1)N1CCN(Cc2ccccc2)CC1 | -9.23 |
| COc1ccccc1NC(=O)CSc1nc2nccnc2c(=O)n1Cc1cccs1 | -69.9 |
| Cc1cc(C(=O)Nc2ccc(Nc3ccccc3)cc2)ccc1[N+](=O)[O-] | 17.3 |
| COC(=O)C1=C(C)C(c2ccc(OC)cc2OC)NC(=O)N1 (stereo not drawn) | 13.1 |
| Cc1c(NC(=O)C(C)OC(=O)CNC(=O)c2ccc(C(C)(C)C)cc2)c(=O)n(-c2ccccc2)n1C (stereo not drawn) | 13.2 |
| COC(=O)CCC(=O)N(C)CC1CCCN(CCc2cccc(C(F)(F)F)c2)C1 (stereo not drawn) | -61.9 |
| CC1Cc2ccccc2N1CC(=O)Nc1ccc(S(N)(=O)=O)cc1 (stereo not drawn) | -6.21 |

Reference: PMC4336329 (PLoS ONE, 2015)
